Laboratory results published in PubChem BioAssay (NCATS).
Values joined by “and” are separate entries in the source; they are usually repeats but may differ in a detail not shown here. Identical values can stand only once. Results filed as inconclusive are left out. Active and inactive are the calls of the source. Unless noted, calls come from the whole dose curve; as a rule, active = well fitted curve in the direction sought with a large enough effect; inconclusive = small, poorly fitted or top-dose-only effect, or another doubt; inactive = no such curve, though single readings can be large; an effect the other way counts as inactive or inconclusive.

Assays:
[1] = S16 Schwann cell PMP22 intronic element firefly luciferase assay (AID 624032); note: nearly all actives have a fitted effect of over 30% in size; note: potency is the fitted concentration of half-maximal effect
Outline: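 Luciferase reporter of PMP22 intronic-element expression in stably transfected S16 rat Schwann cells, read by ONE-Glo luminescence after 24 h compound exposure at 37 C. Activity scaled between DMSO (0%) and positive-control PTC124; concentration-effect curves quality-classified.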

[2] = S16 Schwann cell PMP22 intronic element beta-lactamase assay (AID 624044; calls by dose curve; note: nearly all actives have a fitted effect of over 15% in size; note: potency is the fitted concentration of half-maximal effect)
Outline: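 Rat S16 Schwann cells with beta-Lac driven by a PMP22 intronic element, compound-treated 24 h at 37 °C. LiveBLAzer FRET B/G read: 460 nm normalized to potassium clavulanate vs DMSO; 535 nm FRET as viability; concentration-effect curves classified.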

[3] = target: Glutaminase kidney isoform, mitochondrial (Homo sapiens) (UniProt O94925); test: qHTS for Inhibitors of Glutaminase (GLS): LOPAC Validation (AID 624146);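 note: glutamate product detected by oxidase and peroxidase coupled Amplex red fluorescence gain; % is set by controls: 0 for no effect and ±100 for the full control effect; nearly all actives have a fitted effect of over 60% in size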
Sequence of Glutaminase kidney isoform, mitochondrial (Homo sapiens) (O94925 whole entry, looked up, canonical isoform): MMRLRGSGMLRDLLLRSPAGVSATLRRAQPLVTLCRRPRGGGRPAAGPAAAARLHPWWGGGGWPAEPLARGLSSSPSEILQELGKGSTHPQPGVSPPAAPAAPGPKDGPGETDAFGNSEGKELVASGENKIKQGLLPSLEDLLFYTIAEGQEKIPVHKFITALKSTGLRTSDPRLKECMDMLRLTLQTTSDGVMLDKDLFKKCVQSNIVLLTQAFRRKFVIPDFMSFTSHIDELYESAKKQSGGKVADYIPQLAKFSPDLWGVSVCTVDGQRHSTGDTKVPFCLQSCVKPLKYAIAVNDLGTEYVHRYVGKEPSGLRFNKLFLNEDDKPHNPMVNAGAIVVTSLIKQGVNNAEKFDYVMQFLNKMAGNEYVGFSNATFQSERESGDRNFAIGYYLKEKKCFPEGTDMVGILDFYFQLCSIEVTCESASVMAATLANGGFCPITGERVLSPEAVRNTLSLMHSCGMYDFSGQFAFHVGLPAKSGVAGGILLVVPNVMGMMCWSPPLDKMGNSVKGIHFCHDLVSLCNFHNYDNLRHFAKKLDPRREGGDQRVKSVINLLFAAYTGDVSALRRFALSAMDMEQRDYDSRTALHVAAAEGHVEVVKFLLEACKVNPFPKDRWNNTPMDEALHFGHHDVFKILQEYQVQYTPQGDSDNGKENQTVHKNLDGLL
Outline: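 Assay buffer: 45 mM KH2PO4 pH 8.2, 0.02% Tween-20. hKGA acts on L-glutamine (1 mM solution added); product glutamate is reported by an oxidase/peroxidase Amplex Red coupling, with fluorescence taken at baseline and 30 min.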

[4] = qHTS of Trypanosoma Brucei Inhibitors: LOPAC Validation (AID 624147); note: 0% is about no effect
Outline: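 Quantitative HTS: titrated library compounds versus trypanosomal pyruvate kinase in TEA buffer (pH 7.2) containing KCl, MgCl2, BSA and Tween-20. Reactions were initiated with ADP, 130 uM final. Kinase-Glo Plus luminescence was read after 45 min at RT.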

[5] = target: Glucagon-like peptide 1 receptor (Homo sapiens) (UniProt P43220); test: qHTS of GLP-1 Receptor Agonists: LOPAC Validation (AID 624148);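 note: luminescence from a luciferase reporter switched on by cAMP; 0% is about no effect; higher luminescence signal means agonism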
Sequence of Glucagon-like peptide 1 receptor (Homo sapiens) (P43220 whole entry, looked up): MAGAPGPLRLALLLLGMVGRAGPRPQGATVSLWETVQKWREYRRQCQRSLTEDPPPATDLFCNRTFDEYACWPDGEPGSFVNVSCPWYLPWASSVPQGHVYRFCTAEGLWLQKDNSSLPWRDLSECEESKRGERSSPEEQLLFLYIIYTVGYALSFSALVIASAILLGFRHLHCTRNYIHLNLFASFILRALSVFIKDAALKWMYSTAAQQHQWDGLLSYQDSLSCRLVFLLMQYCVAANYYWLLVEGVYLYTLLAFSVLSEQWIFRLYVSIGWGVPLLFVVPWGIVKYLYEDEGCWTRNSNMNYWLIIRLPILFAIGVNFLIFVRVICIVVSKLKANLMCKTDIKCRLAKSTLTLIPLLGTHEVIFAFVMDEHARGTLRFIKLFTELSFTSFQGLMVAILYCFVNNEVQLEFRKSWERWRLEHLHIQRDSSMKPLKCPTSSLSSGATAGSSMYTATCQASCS
Outline: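 Agonism scored as increased luciferase luminescence driven by cAMP in HEK293 clones carrying GLP-1R. Cells settled 12 hours, received compound for 4-6 hr at 37 deg C, 5% CO2, and were read after 12 min detection reagent at RT.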

[6] = qHTS of Nrf2 Activators: LOPAC Validation (AID 624149); note: 0% is about no effect
Outline: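 ARE reporter activation measured in AREc32 firefly luciferase cells after 24 hr compound exposure; Steady-Glo luminescence.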

[7] = HTS Assay for Allosteric Antagonists of the Human D2 Dopamine Receptor: Hit Validation in HTRF (AID 624455);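 note: stable D1 dopamine receptor cell line scored for blocking the D1 response; % is set by controls: 0 for no effect and ±100 for the full control effect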
Outline: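 Signal from an HTRF read-out in D1-expressing stable cells gave hit activity as inhibition of the D1 response.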

[8] = qHTS assay for small molecule activators of the nuclear factor-kappa B (NF-kB) signaling pathway (AID 651749; active = well fitted activation curve with a large enough effect in the signal ratio; the % refers to the signal ratio; note: % of control where 0% means no effect); details: NF-kB-bla ME-180 cells, beta-lactamase FRET ratio, 16 h; stronger effect = higher value
Outline: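 Stably transfected ME-180 line; NF-kB response element upstream of beta-lactamase. Treatment: compound or DMSO, 16 hr. Detection: fluorescent FRET substrate.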

[9] = qHTS assay for small molecule agonists of the antioxidant response element (ARE) signaling pathway (AID 651741; active = well fitted activation curve with a large enough effect in the signal ratio; the % refers to the signal ratio; note: potency is the fitted concentration of half-maximal effect; for activation: % of control where 0% means no effect)
Outline: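 Seeding 2,000 ARE-bla HepG2 cells per well preceded a 5 h incubation at 37 C/5% CO2 and a 16 h compound exposure at 37 C. Beta-lactamase reporter activity was then quantified by fluorescence after 2 h with LiveBLAzer B/G FRET substrate.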

[10] = target: Tumor necrosis factor (Homo sapiens) (UniProt P01375); test: qHTS assay to identify small molecules that stimulate Tumor Necrosis Factor-alpha (TNF-alpha) secretion (AID 651757; active = well fitted curve in the direction sought with a large enough effect in the signal ratio; the % refers to the signal ratio; note: 0% is about no effect)
Sequence of Tumor necrosis factor (Homo sapiens) (P01375 whole entry, looked up): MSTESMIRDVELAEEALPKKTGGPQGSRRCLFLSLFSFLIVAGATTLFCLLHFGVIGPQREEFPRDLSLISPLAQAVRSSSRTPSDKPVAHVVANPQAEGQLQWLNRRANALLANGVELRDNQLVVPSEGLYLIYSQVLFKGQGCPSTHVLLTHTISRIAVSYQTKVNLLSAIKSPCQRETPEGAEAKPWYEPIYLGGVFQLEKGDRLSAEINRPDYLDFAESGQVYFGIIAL
Outline: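 Secreted TNF-alpha from compound-treated THP-1 cells (17 hrs, 37 C) was quantified with a homogeneous time-resolved fluorescence antibody assay.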

[11] = target: Tumor susceptibility gene 101 protein (Homo sapiens) (UniProt Q99816); test: qHTS Assay for Iinhibitors of HIV-1 Budding by Blocking the Interaction of PTAP/TSG101: Hit Validation (AID 651600); details: PTAP peptide/TSG101 UEV interaction, biochemical assay; note: potency is the fitted concentration of half-maximal effect; nearly all actives have a fitted effect of over 70% in size
Sequence of Tumor susceptibility gene 101 protein (Homo sapiens) (Q99816 whole entry, looked up, the tested form may be a part): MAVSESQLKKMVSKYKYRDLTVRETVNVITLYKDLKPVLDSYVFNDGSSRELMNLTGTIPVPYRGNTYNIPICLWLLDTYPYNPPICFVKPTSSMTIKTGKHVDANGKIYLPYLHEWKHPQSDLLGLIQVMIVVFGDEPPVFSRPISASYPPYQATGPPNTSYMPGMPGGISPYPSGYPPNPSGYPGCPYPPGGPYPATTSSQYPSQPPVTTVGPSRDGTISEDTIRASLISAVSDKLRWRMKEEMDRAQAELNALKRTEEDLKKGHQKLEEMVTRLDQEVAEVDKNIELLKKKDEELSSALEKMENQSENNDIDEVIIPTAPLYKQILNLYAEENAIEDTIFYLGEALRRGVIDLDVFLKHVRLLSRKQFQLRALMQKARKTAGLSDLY
Outline: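 Tsg101 binding domain 10 uM + FITC-PTAP peptide 50 nM (final), 10 mM HEPES pH 7.5/0.15 M NaCl/0.01% Tween 20/3 mM EDTA/0.1 mM TCEP; 20 min RT; FP read, FITC filters.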

[12] = Cytotoxicity counterscreen for NFkB agonists and antagonists (AID 624476);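 note: cells exposed to compound for 48 hours; % is set by controls: 0 for no effect and ±100 for the full control effect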
[13] = qHTS Assay for Identification of Small Molecule Agonists for NFkB Signaling Pathway. (AID 624478);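 note: compounds tested together with TNF alpha at its EC50 of 10 pM; 0% is about no effect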
Outline: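 Cells carrying an NFkB response element-driven beta-lactamase gene are co-treated with compound and 10 pM TNF alpha for 5 h, and reporter activity is then read as 460 and 530 nm fluorescence.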

[14] = qHTS Assay for Identification of Small Molecule Antagonists for NFkB Signaling Pathway. (AID 624479; calls by dose curve;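 note: pathway stimulated with TNF alpha; % is set by controls: 0 for no effect and ±100 for the full control effect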)
[15] = Cell Proliferation Assay against the TMD8 Cell Line (AID 651645); details: TMD8 DLBCL cell line proliferation/viability; at 46.1 µM (top of the series) unless noted;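 note: cells exposed to compound for 48 h before reading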
Outline: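 Luminescent ATP read-out (CellTiter-Glo, 15 min RT) after 48 h compound exposure of log-growing TMD8 cells at 37C; percent activity scaled between DMSO as 100% and 9.2 uM bortezomib final as 0%.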

[16] = Cell Proliferation Assay against the HBL1 Cell Line (AID 651646); details: HBL1 DLBCL cells; at 46.1 µM (top of the series) unless noted;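 note: cells exposed to compound for 48 h before reading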
Outline: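 Luminescent ATP read-out (CellTiter-Glo) after 48 h compound exposure of HBL1 cells at 37 °C; percent activity was scaled between DMSO as 100% and 9.2 uM bortezomib (final) as 0%.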

[17] = Cell Proliferation Assay against the TMD8 Cell Line (Caspase readout at 16 hrs) (AID 651712)
Outline: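 Apoptotic response of TMD8 cells was judged from caspase 3/7 activation following a 16 hour compound incubation at 37 °C. Luminescent signal was converted to percent activity, with DMSO set as 0% and 9.2 uM final bortezomib as 100%.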

[18] = Cell Proliferation Assay against the TMD8 Cell Line (Caspase readout at 8 hrs) (AID 651713)
Outline: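 Percent activity derived from Caspase-Glo signal, DMSO set to 0% and bortezomib (9.2 uM final) to 100%. TMD8 cells were exposed to compound for 8 h in RPMI with 5% FBS.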

COc1ccccc1OCCNCC(O)COc1cccc2[nH]c3ccccc3c12 (stereo unspecified)
inactive: Potency [2] | Potency [3] | Potency [4] | Potency [5] | outcome [6] | Potency [7]
active: Potency [1] 25.6 µM

CS(=O)(=O)Nc1ccc([N+](=O)[O-])cc1Oc1ccccc1
inactive: Potency [1] | Potency [5] | outcome [6] | Potency [7]

CC(C)(Oc1ccc(C2CC2(Cl)Cl)cc1)C(=O)O (stereo unspecified)
inactive: Potency [1] | Potency [3] | Potency [4] | Potency [5] | outcome [6] | Potency [7] | activation [8] 1.65%

O=C(Nc1ccc([N+](=O)[O-])cc1Cl)c1cc(Cl)ccc1O
inactive: Potency [3] | Potency [4] | Potency [5] | outcome [6] | Potency [7] | activation [8] -2.6%
active: Potency [2] 2.51 µM | Potency [9] 3.06 µM

CCC1(c2ccccc2)C(=O)NCNC1=O
inactive: Potency [1] | Potency [3] | Potency [5] | outcome [6] | Potency [7] | Potency [9] | activation [8] 0.499% and -0.837% | outcome [10]

CN1CCN(C2=Nc3cc(Cl)ccc3Nc3ccccc32)CC1
inactive: Potency [2] | Potency [3] | Potency [4] | Potency [5]

CCCCc1oc2ccccc2c1C(=O)c1cc(I)c(OCCN(CC)CC)c(I)c1
inactive: Potency [3] | Potency [5] | outcome [6] | Potency [7]
active: Potency [1] 28.7 µM

CC#C[C@]1(O)CC[C@H]2[C@@H]3CCC4=CC(=O)CCC4=C3[C@@H](c3ccc(N(C)C)cc3)C[C@@]21C
active: Potency [9] 21.7 µM
inactive: Potency [2] | Potency [5] | outcome [6] | Potency [7] | activation [8] 4.11%

Cc1cc(C(C)(C)C)c(O)c(C)c1CC1=NCCN1
inactive: Potency [1] | Potency [5] | outcome [6] | Potency [7]

Cc1ccc(C(=O)Nc2ccc(S(=O)(=O)O)c3cc(S(=O)(=O)O)cc(S(=O)(=O)O)c23)cc1NC(=O)c1cccc(NC(=O)Nc2cccc(C(=O)Nc3cc(C(=O)Nc4ccc(S(=O)(=O)O)c5cc(S(=O)(=O)O)cc(S(=O)(=O)O)c45)ccc3C)c2)c1
inactive: Potency [1] | Potency [5] | outcome [6] | Potency [7]

Clc1ccc2c(c1)C(N1CCNCC1)=Nc1ccccc1O2
active: Potency [1] 11.4 µM
inactive: Potency [3] | Potency [5] | outcome [6] | Potency [7]

NS(=O)(=O)c1cc2c(cc1Cl)NCNS2(=O)=O
inactive: Potency [1] | Potency [3] | Potency [4] | Potency [5] | outcome [6] | Potency [7] | Potency [9] | outcome [10]

COc1cc2nc(N3CCN(C(=O)C4COc5ccccc5O4)CC3)nc(N)c2cc1OC (stereo unspecified)
inactive: Potency [3] | Potency [4] | Potency [5] | outcome [6] | Potency [7]

OCCN(CCO)c1nc(N2CCCCC2)c2nc(N(CCO)CCO)nc(N3CCCCC3)c2n1
active: Potency [1] 10.2 µM | Potency [11] 18.3 µM
inactive: Potency [3] | Potency [5] | Potency [7]

Cn1c(=O)c2c(ncn2C)n(C)c1=O
inactive: Potency [1] | Potency [3] | Potency [4] | Potency [5] | outcome [6] | Potency [7] | Potency [9] | outcome [10]

CC12CC3CC(C)(C1)CC(N)(C3)C2
inactive: Potency [1] | Potency [3] | Potency [5] | outcome [6] | Potency [7]

CN1C(C(=O)Nc2ccccn2)=C(O)c2ccccc2S1(=O)=O
inactive: Potency [1] | Potency [3] | Potency [5] | outcome [6] | Potency [7]

CN(C)C(=N)N=C(N)N
inactive: Potency [1] | Potency [12] | outcome [13] | Potency [14] | Potency [17] | Potency [18]
125%: viability, percent of control [16]
131%: viability (% of control) [15]
